# Measured values from PubChem BioAssay (NCATS).
# “And” between values parts separate entries of the source, which are not always exact repeats. Identical values can stand only once. Results filed as inconclusive are left out. A call without a number means that no potency is given here. The source made the active and inactive calls. Unless noted, calls come from the whole dose curve; as a rule, active = well fitted curve in the direction sought with a large enough effect; inconclusive = small, poorly fitted or top-dose-only effect, or another doubt; inactive = no such curve, though single readings can be large; an effect the other way counts as inactive or inconclusive.
# How the values were obtained:
# [1] = P-glycoprotein substrates identified in KB-8-5-11 adenocarcinoma cell line, qHTS therapeutic library screen (AID 1346987); settings: KB-8-5-11 (P-gp overexpressing) viability, CellTiter-Glo, 72 h; series mostly up to 44.5 µM; note: nearly all actives have a fitted effect of over 65% in size; note: potency is the fitted concentration of half-maximal effect
# Method in brief: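 In this qHTS, P-gp-rich KB-8-5-11 cells received library compounds across a concentration range. Viability was quantified by luminescence after 72 h at 37 degree C.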
# [2] = system: Zika virus NS2B-NS3 protease (unlinked complex); test: Primary screen GU Rhodamine qHTS for Zika virus inhibitors: Unlinked NS2B-NS3 protease assay (AID 1347159); settings: Recombinant ZIKV NS2B-NS3 protease, Rhodamine110 substrate fluorescence; series mostly up to 107 µM; note: nearly all actives have a fitted effect of over 60% in size
# Method in brief: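 Enzyme 25 nM in Tris-HCl pH 8.0 + 0.01% Tween 20; compounds up to 114 microM, 15 min RT dark; + Rhod110 substrate 1.5 microM; read t0 and 15 min; delta fluorescence → % inhibition → 4-parameter Hill fit.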
# [3] = biological target: Cytochrome P450 2D6 (Homo sapiens) (UniProt P10635); test: Cytochrome P450 family 2 subfamily D member 6 (CYP2D6) small molecule antagonists: luciferase biochemical (cell-free) qHTS assay (AID 1645840; active = well fitted curve in the direction sought with a large enough effect in the repeat runs; an effect the other way counts as inactive or inconclusive; note: nearly all actives have a fitted effect of over 55% in size; note: potency is the fitted concentration of half-maximal effect); settings: P450-Glo CYP2D6 enzyme, luciferin luminescence, 1 h; series mostly up to 57.4 µM
# Cytochrome P450 2D6 (Homo sapiens), sequence (P10635 whole entry, looked up): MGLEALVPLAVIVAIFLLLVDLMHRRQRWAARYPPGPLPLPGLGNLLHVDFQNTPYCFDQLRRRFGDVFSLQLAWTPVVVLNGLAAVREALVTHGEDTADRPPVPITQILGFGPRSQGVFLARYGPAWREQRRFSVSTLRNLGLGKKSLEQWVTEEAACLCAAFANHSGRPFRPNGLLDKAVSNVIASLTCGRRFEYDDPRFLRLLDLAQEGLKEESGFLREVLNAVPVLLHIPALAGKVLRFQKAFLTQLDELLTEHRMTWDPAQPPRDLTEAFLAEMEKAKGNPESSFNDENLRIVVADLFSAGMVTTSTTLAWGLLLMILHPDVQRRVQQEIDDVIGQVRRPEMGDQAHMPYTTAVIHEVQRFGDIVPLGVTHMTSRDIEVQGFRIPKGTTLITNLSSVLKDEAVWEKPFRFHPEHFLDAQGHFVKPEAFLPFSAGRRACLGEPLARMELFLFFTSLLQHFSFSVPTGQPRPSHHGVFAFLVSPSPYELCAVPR
# Method in brief: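 P450-Glo CYP2D6 system: proluciferin substrate converted by enzyme to luciferin, read by luminescence proportional to activity. Enzyme-substrate mix with compound 10 min at room temperature, then NADPH regeneration 1 h before detection reagent.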
# CAOV3 = test: Primary qHTS to identify gynecologic anti-cancer compounds using libraries of approved drugs and bioactive compounds (AID 1345084); settings: Gynecologic cancer cell panel viability, ATPlite luminescence, 48 h; series mostly up to 57.5 µM; note: nearly all actives have a fitted effect of over 55% in size; note: potency is the fitted concentration of half-maximal effect
# Method in brief: (§1)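 In this quantitative HTS, cell killing is estimated from loss of ATP-dependent luciferase light. Cells see five compound concentrations over a 48 h exposure.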
# SKOV3 = test: as above; settings: Gynecologic cancer cell panel viability, ATPlite luminescence, 48 h; series mostly up to 57.5 µM
# Method in brief: as §1
# [4] = biological target: Cytochrome P450 2C9 (Homo sapiens) (UniProt P11712); test: Cytochrome P450 family 2 subfamily C member 9 (CYP2C9) small molecule antagonists: luciferase biochemical (cell-free) qHTS assay (AID 1645842; active = well fitted curve in the direction sought with a large enough effect in the repeat runs; an effect the other way counts as inactive or inconclusive; note: nearly all actives have a fitted effect of over 55% in size; note: potency is the fitted concentration of half-maximal effect); settings: P450-Glo CYP2C9 enzyme assay, luciferin luminescence; series mostly up to 57.4 µM
# Cytochrome P450 2C9 (Homo sapiens), sequence (P11712 whole entry, looked up): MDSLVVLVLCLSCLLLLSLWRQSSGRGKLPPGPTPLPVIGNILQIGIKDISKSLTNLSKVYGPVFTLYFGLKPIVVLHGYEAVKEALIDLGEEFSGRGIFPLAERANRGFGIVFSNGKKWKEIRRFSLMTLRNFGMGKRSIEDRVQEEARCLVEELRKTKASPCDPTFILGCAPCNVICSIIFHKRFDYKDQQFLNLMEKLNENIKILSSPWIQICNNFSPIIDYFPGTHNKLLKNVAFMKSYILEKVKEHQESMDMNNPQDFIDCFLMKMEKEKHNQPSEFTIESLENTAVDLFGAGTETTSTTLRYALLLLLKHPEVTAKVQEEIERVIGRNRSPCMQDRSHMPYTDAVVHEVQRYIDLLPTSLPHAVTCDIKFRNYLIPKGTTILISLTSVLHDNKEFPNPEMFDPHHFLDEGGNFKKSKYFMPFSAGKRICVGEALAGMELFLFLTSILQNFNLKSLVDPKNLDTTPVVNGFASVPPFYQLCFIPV
# Method in brief: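 P450-Glo CYP2C9 system: proluciferin substrate with enzyme in mix containing 0.4% BSA, 10 min at room temperature, then NADPH regeneration solution added and incubated 1 h at 37C. Detection reagent stopped reaction; luminescence read after 20 min as RLU.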
# [5] = biological target: Catechol O-methyltransferase (Homo sapiens) (UniProt P21964); test: Confirmatory Screen for Target Class Profiling of Small Molecule Inhibitors of Methyltransferases (AID 1745852); settings: MTase-Glo luminescence, SAH detection, recombinant enzyme; measured here: COMT max response; stronger effect = lower value
# Catechol O-methyltransferase (Homo sapiens), sequence (P21964 whole entry, looked up): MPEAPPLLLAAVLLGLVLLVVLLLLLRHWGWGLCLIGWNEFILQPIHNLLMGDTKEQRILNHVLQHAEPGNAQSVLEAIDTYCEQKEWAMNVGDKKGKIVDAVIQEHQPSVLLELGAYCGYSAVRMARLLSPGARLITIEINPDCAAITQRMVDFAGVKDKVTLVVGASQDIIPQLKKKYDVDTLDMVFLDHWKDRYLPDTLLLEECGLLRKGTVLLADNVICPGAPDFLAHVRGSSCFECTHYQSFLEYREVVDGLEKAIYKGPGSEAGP
# [6] = biological target: Guanidinoacetate N-methyltransferase (Homo sapiens) (UniProt Q14353); test: as above; settings: MTase-Glo luminescence, SAH detection, recombinant enzyme; activity change, negative = inhibition: at 57.3 µM (top of the series) unless noted; series mostly up to 57.3 µM
# [7] = biological target: Nicotinamide N-methyltransferase (Homo sapiens) (UniProt P40261); test: as above; settings: MTase-Glo luminescence, SAH detection, recombinant enzyme; measured here: NNMT max response; stronger effect = lower value
# Nicotinamide N-methyltransferase (Homo sapiens), sequence (P40261 whole entry, looked up): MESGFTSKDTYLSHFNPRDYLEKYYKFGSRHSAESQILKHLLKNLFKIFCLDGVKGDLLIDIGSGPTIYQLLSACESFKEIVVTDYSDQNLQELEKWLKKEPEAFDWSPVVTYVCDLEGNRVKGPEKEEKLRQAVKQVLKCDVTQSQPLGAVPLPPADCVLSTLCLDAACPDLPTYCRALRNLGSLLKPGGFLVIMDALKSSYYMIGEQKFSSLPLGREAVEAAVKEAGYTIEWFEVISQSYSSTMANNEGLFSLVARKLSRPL
# [8] = biological target: Phenylethanolamine N-methyltransferase (Homo sapiens) (UniProt P11086); test: as above; settings: MTase-Glo luminescence, SAH detection, recombinant enzyme; measured here: PNMT max response; stronger effect = lower value
# Phenylethanolamine N-methyltransferase (Homo sapiens), sequence (P11086 whole entry, looked up): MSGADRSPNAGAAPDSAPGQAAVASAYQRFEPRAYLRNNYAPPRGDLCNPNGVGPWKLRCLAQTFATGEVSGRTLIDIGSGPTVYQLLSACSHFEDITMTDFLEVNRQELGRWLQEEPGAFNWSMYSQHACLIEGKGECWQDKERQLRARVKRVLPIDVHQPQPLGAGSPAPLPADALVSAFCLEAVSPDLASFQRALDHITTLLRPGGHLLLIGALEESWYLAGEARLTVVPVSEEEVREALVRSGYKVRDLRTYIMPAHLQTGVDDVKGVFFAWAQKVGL
# [9] = qHTS to identify inhibitors of the type 1 interferon - major histocompatibility complex class I in skeletal muscle: primary screen against the NCATS Mechanism Interrogation Plate v5.0 (MIPE) Libary (AID 1347411); settings: iHSKM cells + IFN-b, HiBiT-tagged MHC-I luminescence, 24 h; series mostly up to 45.8 µM; note: nearly all actives have a fitted effect of over 65% in size; note: potency is the fitted concentration of half-maximal effect
# Method in brief: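 HLA-B HiBit myoblasts, dexamethasone-free medium + 4 ng/ml IFN-b, 24 h compound, 11-pt 1:3 from 46 uM final. Readout: Nano-Glo HiBiT lytic luminescence after 10 min lysis, RT.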
# [10] = qHTS drug screen for cell cycle checkpoint inhibitors in PARPi-resistant BRCA-mutant ovarian cancer cell lines. (AID 1963452; calls by dose curve); settings: PEO1/OlaR viability, CellTiter-Glo luminescence, 96 h, stronger effect = lower value
# Method in brief: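 PEO1, PEO4 and PEO1/OlaR ovarian cancer cells, 600 per well, exposed 96 h at 37C to a dilution series. Viability read by CellTiter-Glo luminescence, normalized to DMSO and empty wells; activity summarized as Z-AUC.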
# NIH3T3 = test: Cytotoxic Profiling of Annotated Libraries Using Quantitative High-Throughput Screening (AID 1296008); settings: Five cell lines viability, CellTiter-Glo ATP luminescence, 48-72 h; max response: stronger effect = lower value; note: potency is the fitted concentration of half-maximal effect; nearly all actives have a fitted effect of over 60% in size
# Method in brief: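 Compounds were pin-transferred onto cells and incubated 48 or 72 hr at 37 degree Celsius, 95% humidity. CellTiter-Glo was added, plates sat 10 min at room temperature, then ATP-coupled luminescence was imaged as the viability read-out.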
# [11] = qHTS assay to identify inhibitors of the type 1 interferon - major histocompatibility complex class I in skeletal muscle: Counter screen cell viability and HiBit confirmation (AID 1347412); settings: iHSKM muscle cells + IFN-b, HiBiT or CellTiter-Glo, 24 h; note: potency is the fitted concentration of half-maximal effect; nearly all actives have a fitted effect of over 60% in size
# Method in brief: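 Duplicate plates, pinned identically: one read for HiBiT-tagged endogenous HLA-B luminescence, the other for ATP-content viability via CellTiter Glo. Cells were genome-engineered human myoblasts given 4 ng/ml IFN-b; compounds 12-pt, 1:3 from 46 uM final; 24 hr exposure.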
# [12] = Confirmatory screen NINDS Rhodamine qHTS for Zika virus inhibitors (AID 1347161); settings: purified enzyme assay, Rhodamine110 substrate fluorescence, 15 min; series mostly up to 114 µM;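 note: purified Zika NS2B-NS3 protease with linked NS2B cofactor domain and Rhodamine110 peptide substrate; nearly all actives have a fitted effect of over 60% in size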
# Method in brief: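 Aprotinin served as in-plate control. Conditions: 25 nM linked NS2B-NS3, pH 8.0 Tris buffer, titrated compounds, 15 min preincubation and 15 min reaction with 1.5 microM Rhod110 substrate at room temperature.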
# [13] = Tertiary RLuc qRT-PCR qHTS assay for Zika virus inhibitors (AID 1347169); settings: infected Vero cells, reporter luminescence, 48-72 h; series mostly up to 1.74 µM; note: nearly all actives have a fitted effect of over 55% in size; note: potency is the fitted concentration of half-maximal effect; for activity change, negative = inhibition: top concentration of the series differs between compounds
# Method in brief: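 Luminescence read-out: live-cell Renilla luciferase substrate applied to infected Vero cells, signal measured after 1-1.5 hrs. Cells had received compound before ZIKV-RLuc (Cambodian strain, MOI 1-2) infection and were incubated 48-72 hrs at 37 degrees C.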
# [14] = biological target: N-terminal Xaa-Pro-Lys N-methyltransferase 1 (Homo sapiens) (UniProt Q9BV86); test: Confirmatory qHTS for Inhibitors of N-terminal methyltransferase 1 (NTMT1): MTaseGlo Assay (AID 1645874); settings: NTMT1 enzyme, MTase-Glo SAH luminescence; series mostly up to 100 µM; note: nearly all actives have a fitted effect of over 65% in size; note: potency is the fitted concentration of half-maximal effect;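 for activity change, negative = inhibition: luminescence from SAH made as NTMT1 methylates SPKRIA peptide using SAM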
# N-terminal Xaa-Pro-Lys N-methyltransferase 1 (Homo sapiens), sequence (Q9BV86 whole entry, looked up): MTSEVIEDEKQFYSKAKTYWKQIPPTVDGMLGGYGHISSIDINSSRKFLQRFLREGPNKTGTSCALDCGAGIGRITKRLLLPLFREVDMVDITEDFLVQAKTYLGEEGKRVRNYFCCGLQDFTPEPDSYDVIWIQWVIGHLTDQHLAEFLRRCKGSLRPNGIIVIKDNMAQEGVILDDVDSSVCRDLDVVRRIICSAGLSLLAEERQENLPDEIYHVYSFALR
# Method in brief: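 Enzyme mix (125 nM NTMT1, 100 uM SAM) + compound, 15 min RT; + 1 uM SPKRIA, 30 min RT, dark; MTase-Glo reagent 30 min, detection solution 30 min; luminescence. % inhibition vs no-enzyme/DMSO controls, 4-parameter Hill fit.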
# [15] = Drug repurposing screens with cells derived from glioblastoma tumor samples (AID 1345199); settings: GBM patient neurospheres viability, ATP luminescence, 48 h; note: nearly all actives have a fitted effect of over 40% in size; note: potency is the fitted concentration of half-maximal effect
# Method in brief: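 Primary testing used CD133+ neurospheres from four GBM patients, seven concentrations, 48 h exposure and ATP-based viability; confirmation added three slower-growing patient lines.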
# [16] = measured here: PEO1 parental Z-AUC
compound,measurement,setting,value
C[C@H](NC(=O)C(C)(C)Oc1ccc(C(F)(F)F)cn1)[C@@H](Cc1ccc(Cl)cc1)c1cccc(C#N)c1,Potency,[1],14.6 µM (active)
same,Potency,[2],inactive
same,Potency,[3],1.9 µM (active)
same,Potency,CAOV3,inactive
C[N+]1(C)[C@@H]2CC[C@H]1CC(OC(=O)C(O)c1ccccc1)C2 (some centres undefined),Potency,[2],inactive
same,Potency,CAOV3,inactive
same,Potency,SKOV3,inactive
CN(C)CCCNc1nc(CN2CCN(C(c3ccc(Cl)cc3)c3ccc(Cl)cc3)CC2)nc2ccccc12,Potency,[2],inactive
same,Potency,[4],inactive
same,activity,[5],2.87%
same,"activity change, negative = inhibition",[6],0%
same,activity,[7],-46.9%
same,activity,[8],-0.0137%
same,Potency,CAOV3,inactive
COCCNCc1ccc(-c2cc3nccc(Oc4ccc(NC(=S)NC(=O)Cc5ccc(F)cc5)cc4F)c3s2)nc1,Potency,[1],16.4 µM (active)
same,Potency,[2],inactive
same,Potency,[9],8.29 µM (active)
same,Z-AUC,[10],0.225 (inactive)
same,Z-AUC,[10]; [16],-0.316
same,Z-AUC,[10]; measured here: PEO4 Z-AUC,0.00247
same,Potency,NIH3T3,6.51 µM (active)
same,Potency,[11]; HiBiT,12.5 µM (active)
same,Potency,[11]; Viability,11.1 µM (active)
CS(=O)(=O)c1ccc(-c2cn3ccccc3n2)cc1,Potency,[12],inactive
same,Potency,[13],inactive
same,Potency,[3],5.49 µM (active)
same,Potency,[4],13.8 µM (active)
same,Potency,[14],9.55 µM (active)
same,Potency,CAOV3,10 µM (active)
same,Potency,SKOV3,8.91 µM (active)
CN([C@H]1c2cc(OCCCC(F)(F)F)ccc2OC(C)(C)[C@@H]1O)S(C)(=O)=O,Potency,[2],inactive
same,Potency,CAOV3,inactive
O=C(c1ccc(F)c(F)c1Nc1ccc(I)cc1F)N1CC(O)([C@@H]2CCCCN2)C1,Potency,[1],20.6 µM (active)
same,Potency,[2],inactive
CC1(CO)CCCC2(C)C1C(OC(=O)c1ccccc1)C=C1C(=O)OCC12O (centres undefined),Potency,NIH3T3,12.8 µM (active)
Cn1nccc1Nc1nccc(-c2ccn([C@H](CO)c3ccc(Cl)c(F)c3)c(=O)c2)n1,Potency,[1],inactive
same,Potency,[2],inactive
same,Potency,[9],inactive
same,Potency,[4],19 µM (active)
same,Z-AUC,[10],-0.731 (inactive)
same,Z-AUC,[10]; [16],-0.241
same,Z-AUC,[10]; measured here: PEO4 Z-AUC,-0.296
same,Potency,CAOV3,inactive
CCCCc1nc(Cl)c(CO)n1Cc1ccc(-c2ccccc2-c2nnn[nH]2)cc1,Potency,CAOV3,inactive
same,Potency,SKOV3,inactive
Cn1c(NC[C@@H](N)Cc2ccccc2)nc(-c2ccncc2)c(-c2ccc3ccccc3c2)c1=O,Potency,[2],inactive
same,Potency,[3],19 µM (active)
same,Z-AUC,[10],-0.2 (inactive)
same,Z-AUC,[10]; [16],0.768
same,Z-AUC,[10]; measured here: PEO4 Z-AUC,0.932
same,Potency,CAOV3,inactive
same,Potency,SKOV3,inactive
CC[C@H](C)[C@H]1O[C@]2(CC[C@@H]1C)C[C@@H]1C[C@@H](C/C=C(\C)[C@@H](O[C@H]3C[C@H](OC)[C@@H](O[C@H]4C[C@H](OC)[C@@H](O)[C@H](C)O4)[C@H](C)O3)[C@@H](C)/C=C/C=C3\CO[C@@H]4[C@H](O)C(C)=C[C@@H](C(=O)O1)[C@]34O)O2,Potency,[13],41.5 nM (active) and 2.62 µM (active)
same,Potency,CAOV3,inactive
same,Potency,SKOV3,inactive
same,"activity, negative = cell killing","[15]; at 46.1 µM (top of the series), tumour line C",-34.4% (inactive)
same,Potency,[15]; tumour line A,1.12 µM (active)
same,Potency,[15]; tumour line B,3.98 µM (active)
same,Potency,[15]; tumour line D,2.82 µM (active)
CN(C)CC(=O)Nc1ccc2[nH]c(=O)c3ccccc3c2c1,Potency,[2],inactive
same,Potency,[3],inactive
same,Potency,[4],13.5 µM (active)
same,Potency,CAOV3,inactive
same,Potency,SKOV3,inactive
C=C1C(=O)O[C@@H]2/C=C(/C)CC3C=C(C[C@H](OC(=O)/C(C)=C\C)[C@@H]12)C(=O)O3 (some centres undefined),Potency,[2],inactive
same,Potency,CAOV3,inactive
same,Potency,SKOV3,inactive
COc1ccc(C2(CNC(=O)[C@](C)(Cc3c[nH]c4ccccc34)NC(=O)Nc3ccc([N+](=O)[O-])cc3)CCCCC2)nc1,Potency,[3],3.01 µM (active)
same,Potency,[4],2.68 µM (active)
same,Potency,CAOV3,inactive
CC(=O)N1CCN([C@H]2CCN(C(=O)N(C)[C@H](C)c3cc(C(F)(F)F)cc(C(F)(F)F)c3)[C@@H](c3ccc(F)cc3C)C2)CC1,Potency,[2],inactive
same,Potency,[3],26.8 µM (active)
same,Potency,CAOV3,inactive
same,Potency,SKOV3,inactive
Fc1ccccc1CNCc1ccc(-c2ccnc3[nH]ccc23)cc1,Potency,[1],11.6 µM (active)
same,Potency,[2],inactive
same,Potency,[3],0.477 µM (active)
same,Potency,[4],inactive
same,Potency,[14],inactive
same,Potency,CAOV3,inactive
same,Potency,SKOV3,inactive
Cc1cc(N=Nc2ccc(S(=O)(=O)Nc3ccccn3)cc2)c(N)cc1O,Potency,NIH3T3,8.2 µM (active)
CNc1cc(OC)c(C(=O)N[C@@H]2CCN(Cc3ccccc3)[C@@H]2C)cc1Cl,Potency,[2],inactive
same,Potency,[3],0.107 µM (active)
same,Potency,[4],8.49 µM (active)
same,Potency,CAOV3,inactive
same,Potency,SKOV3,inactive
Cc1c(C(=O)NCCCO)cnn1-c1nc(-c2cccc(C(F)(F)F)c2)cs1,Potency,[2],inactive
same,Potency,[4],2.39 µM (active)
same,Potency,CAOV3,inactive
C[C@@H](O[C@H]1OCCN(Cc2n[nH]nc2CN(C)C)[C@H]1c1ccc(F)cc1)c1cc(C(F)(F)F)cc(C(F)(F)F)c1,Potency,[2],inactive
same,Potency,[3],15.1 µM (active)
same,Potency,[4],15.1 µM (active)
same,Potency,SKOV3,inactive
